These results are taken from PubChem BioAssay (NCATS).

Results filed as inconclusive are left out. Activity calls are given as the source filed them. Unless noted, calls follow the shape of the dose curve; as a rule, active = well fitted activation curve with a large enough effect; inconclusive = small, poorly fitted or top-dose-only effect; inactive = flat fitted curve, though single readings scatter.

The first assay can be described thus: Confirmation and Secondary Assay for Modulators of Hemoglobin Beta Chain Splicing at IVS2 654 locus (AID 910).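 Also: HeLa cells stably carrying EGFP split by mutant beta-globin IVS2-654 intron; per-well total GFP intensity by laser scanning cytometry after 2-day treatment; % of control where 0% means no effect.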 Particulars: HeLa EGFP-654 splicing reporter, GFP fluorescence, 48 h; series mostly up to 38.3 µM; activation (splicing correction): at the top concentration. The method in brief:
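Readout: per-well total peak green fluorescence (488 nm ex, 500–520 nm em) from objects 5–250 µm, reflecting correct splicing of an EGFP-654 reporter. Compounds were applied for 2 days at 37 °C to overnight-plated HeLa EGFP-654 cells; controls were DMSO and 500 nM IVS2-654 PNA.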
For the molecule `Clc1ccccc1-c1nccc(-n2ccnc2)n1`, the “activation (splicing correction)” value was 2.54% (inactive).

Turning to `Cc1cccc(CNc2ccnc(-c3ccoc3)n2)c1`, the “activation (splicing correction)” value is 0.414% (inactive).

Turning to `c1nc(NC2CCNCC2)c2cc(-c3ccc4c(c3)OCO4)ccc2n1`, the “activation (splicing correction)” value was -0.39% (inactive).

As to `COc1ccccc1CNc1ncncc1-c1ccoc1`, the “activation (splicing correction)” value was 0.376% (inactive).

With `FC(F)(F)c1ccccc1-c1cc(N2CCNCC2)ncn1`, the “activation (splicing correction)” value was 0.861% (inactive).

Turning to `CC(=O)NCCNc1nc(-c2ccccc2C(F)(F)F)nc2ccccc12`, the “activation (splicing correction)” value was 1.79% (inactive).

For the molecule `COc1ccccc1CNc1ccnc(-c2ccoc2)n1`, the “activation (splicing correction)” value was 0.847% (inactive).

Consider `Cc1ccccc1-c1cncnc1Nc1ccc(F)cc1`, for which the “activation (splicing correction)” value was 3.04% (inactive).

Take `CN(Cc1ccco1)c1cc(-c2ccccc2Cl)ncn1`: the “activation (splicing correction)” value was 0.518% (inactive).

Consider `CN(Cc1ccco1)c1ncnc2ccc(-c3cccc(C#N)c3)cc12`, for which the “activation (splicing correction)” value was -1.29% (inactive).

As to `c1ccc(CNc2ccnc(-c3ccoc3)n2)cc1`, the “activation (splicing correction)” value was 3.59% (inactive).

`COc1cccc(-c2ccc3ncnc(NC4CCNCC4)c3c2)c1`: the “activation (splicing correction)” value was -2.1% (inactive).

Regarding `COc1cccc(-c2cc(NCc3cccs3)ncn2)c1`, the “activation (splicing correction)” value was 2.11% (inactive).

As for `CNc1nc(-c2ccccc2Cl)nc2ccccc12`, the “activation (splicing correction)” value is -1.42% (inactive).

`O=C(O)C1CCN(c2ncnc3ccc(-c4ccccc4C(F)(F)F)cc23)CC1`: the “activation (splicing correction)” value was 0.191% (inactive).

With `CC(=O)NCCNc1nc(-c2ccccc2Cl)nc2ccccc12`, the “activation (splicing correction)” value is 0.342% (inactive).

Take `CN(C)c1ccc(-c2cncnc2NCc2cccs2)cc1`: the “activation (splicing correction)” value was 5.85% (inactive).

For `Cc1cccc(CNc2ncncc2-c2cccc(C#N)c2)c1`, the “activation (splicing correction)” value was 3.18% (inactive).

Turning to `Cc1cccc(CNc2ncncc2-c2ccc3c(c2)OCO3)c1`, the “activation (splicing correction)” value is -0.0582% (inactive).

Take `COc1ccc2[nH]cc(CCNc3cc(-c4ccccc4C(F)(F)F)ncn3)c2c1`: the “activation (splicing correction)” value is -0.531% (inactive).

Regarding `c1ccc2c(-n3ccnc3)nc(-c3ccoc3)nc2c1`, the “activation (splicing correction)” value was 1.51% (inactive).

For `COc1cccc(-c2nccc(-n3ccnc3)n2)c1`, the “activation (splicing correction)” value was -0.88% (inactive).

Consider `CN(C)c1ccc(-c2cc(-n3ccnc3)ncn2)cc1`, for which the “activation (splicing correction)” value is -1.34% (inactive).

Another assay is described as follows: qHTS Assay for Identification of Small Molecule Agonists for Hypoxia Response Element Signaling Pathway (AID 914; active = well fitted activation curve with a large enough effect in the signal ratio, with a control signal flat, not every such curve was filed as active; the % refers to the signal ratio; also: potency is read from the fitted curve at half-maximal effect; as to activation: % of control where 0% means no effect). As to conditions: ME-180 (cervical carcinoma) HRE-bla reporter, beta-lactamase ratio, CoCl2, 17 h; activation: stronger effect = higher value. In short, it runs like this: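 A beta-lactamase reporter under hypoxia response element control in ME-180 cells served as the system. Compound titrations plus EC50 CoCl2 ran 17 h at 37 degrees Celsius; AC50 values were fitted from %Activity.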
In general terms: Quantitative high-throughput screening tests each substance at several concentrations.
As for `COc1ncc2nc(-c3cccc(C#N)c3)c(=O)n(CCC#N)c2n1`, the activation is -3.76% (inactive).

As for `COc1cccc(-c2cc(NCc3cccs3)ncn2)c1`, the activation is -6.23% (inactive).

For the molecule `CNc1nc(-c2ccccc2Cl)nc2ccccc12`, the activation was 11.6% (inactive).

With `CC(=O)NCCNc1nc(-c2ccccc2Cl)nc2ccccc12`, the activation was 19.9% (inactive).

As for `Cc1cccc(CNc2ncncc2-c2ccc3c(c2)OCO3)c1`, the activation is -16.9% (inactive).

On to `COc1ncc2nc(-c3cccs3)c(=O)n(-c3ccccc3)c2n1`, for which the Potency was 3.16 µM (active).

The nature of the next assay: Confirmation and Secondary Assay for Modulators of Hemoglobin Beta Chain Splicing at IVS2 705 locus (AID 930). Also: % of control where 0% means no effect. Particulars: HeLa EGFP-705 splicing reporter, GFP fluorescence, 48 h; series mostly up to 38.3 µM; activation: at the top concentration. The method in brief: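 Fluorescence gain (488 nm laser, 500-520 nm PMT) reflects restored correct splicing of a mutant IVS2-705 intron inside EGFP in stably transfected HeLa cells after 2-day compound treatment.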
For `Clc1ccccc1-c1nccc(-n2ccnc2)n1`, the “activation” value is 0.0948% (inactive).

Regarding `Cc1cccc(CNc2ccnc(-c3ccoc3)n2)c1`, the “activation” value is -0.659% (inactive).

As for `c1nc(NC2CCNCC2)c2cc(-c3ccc4c(c3)OCO4)ccc2n1`, the “activation” value is -0.112% (inactive).

In the case of `COc1ccccc1CNc1ncncc1-c1ccoc1`, the “activation” value is -0.312% (inactive).

For the molecule `FC(F)(F)c1ccccc1-c1cc(N2CCNCC2)ncn1`, the “activation” value was 1.51% (inactive).

Take `CC(=O)NCCNc1nc(-c2ccccc2C(F)(F)F)nc2ccccc12`: the “activation” value was 0.685% (inactive).

Regarding `COc1ccccc1CNc1ccnc(-c2ccoc2)n1`, the “activation” value was 0.209% (inactive).

Take `Cc1ccccc1-c1cncnc1Nc1ccc(F)cc1`: the “activation” value is 0.706% (inactive).

`CN(Cc1ccco1)c1cc(-c2ccccc2Cl)ncn1`: the “activation” value was -0.46% (inactive).

As to `CN(Cc1ccco1)c1ncnc2ccc(-c3cccc(C#N)c3)cc12`, the “activation” value is -0.168% (inactive).

With `c1ccc(CNc2ccnc(-c3ccoc3)n2)cc1`, the “activation” value is -0.0992% (inactive).

Turning to `COc1cccc(-c2ccc3ncnc(NC4CCNCC4)c3c2)c1`, the “activation” value is 0.396% (inactive).

For `COc1cccc(-c2cc(NCc3cccs3)ncn2)c1`, the “activation” value is 0.523% (inactive).

For `CNc1nc(-c2ccccc2Cl)nc2ccccc12`, the “activation” value was 0.139% (inactive).

`O=C(O)C1CCN(c2ncnc3ccc(-c4ccccc4C(F)(F)F)cc23)CC1`: the “activation” value was 0.467% (inactive).

Take `CC(=O)NCCNc1nc(-c2ccccc2Cl)nc2ccccc12`: the “activation” value is 0.485% (inactive).

As to `CN(C)c1ccc(-c2cncnc2NCc2cccs2)cc1`, the “activation” value was -0.295% (inactive).

On to `Cc1cccc(CNc2ncncc2-c2cccc(C#N)c2)c1`, for which the “activation” value was 0.0994% (inactive).

With `Cc1cccc(CNc2ncncc2-c2ccc3c(c2)OCO3)c1`, the “activation” value was 0.993% (inactive).

As for `COc1ccc2[nH]cc(CCNc3cc(-c4ccccc4C(F)(F)F)ncn3)c2c1`, the “activation” value is 0.507% (inactive).

Regarding `c1ccc2c(-n3ccnc3)nc(-c3ccoc3)nc2c1`, the “activation” value is 0.573% (inactive).

Regarding `COc1cccc(-c2nccc(-n3ccnc3)n2)c1`, the “activation” value is -0.359% (inactive).

On to `CN(C)c1ccc(-c2cc(-n3ccnc3)ncn2)cc1`, for which the “activation” value is 0.939% (inactive).

The next assay is described as follows: qHTS Assay for Lipid Storage Modulators (AID 1519; calls by dose curve; also: % is scaled to controls: 0 for no effect and ±100 for the full control effect). Particulars: Drosophila S3 cells, BODIPY lipid droplet/cell ratio, laser cytometry; at 57.5 µM (top of the series); cells loaded with oleic acid. In short, it runs like this:
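Cells seeded at 5,000 per well were treated with compounds over a concentration series and loaded with oleic acid (400 uM, as added). Lipid droplet fluorescence (488 nm excitation, 500-530 nm channel) was read by laser-scanning cytometry and normalized to 20 uM Triacsin C.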
As for `Clc1ccccc1-c1nccc(-n2ccnc2)n1`, the activity change, negative = inhibition is 8.95% (inactive).

For the molecule `Cc1cccc(CNc2ccnc(-c3ccoc3)n2)c1`, the activity change, negative = inhibition was 6.91% (inactive).

With `c1nc(NC2CCNCC2)c2cc(-c3ccc4c(c3)OCO4)ccc2n1`, the activity change, negative = inhibition was 6.44% (inactive).

Take `O=c1c(-c2ccccc2)nc2cnc(Oc3ccccc3)nc2n1Cc1cccs1`: the activity change, negative = inhibition is -10.3% (inactive).

Turning to `COc1ccc(-n2c(=O)c(-c3cn(C)c4ccccc34)nc3cnc(OC)nc32)cc1`, the activity change, negative = inhibition was -13.3% (inactive).

On to `CN(C)c1ncc2ncc(=O)n(CCC#N)c2n1`, for which the activity change, negative = inhibition is 2.4% (inactive).

For the molecule `COc1ccccc1CNc1ncncc1-c1ccoc1`, the activity change, negative = inhibition is 9.08% (inactive).

`COc1ncc2ncc(=O)n(Cc3cccs3)c2n1`: the activity change, negative = inhibition was 4.1% (inactive).

Take `FC(F)(F)c1ccccc1-c1cc(N2CCNCC2)ncn1`: the activity change, negative = inhibition is 9.89% (inactive).

As for `CC(=O)NCCNc1nc(-c2ccccc2C(F)(F)F)nc2ccccc12`, the activity change, negative = inhibition was 9.13% (inactive).

Turning to `COc1ccccc1CNc1ccnc(-c2ccoc2)n1`, the activity change, negative = inhibition is 8.47% (inactive).

As to `Cc1ccccc1-c1cncnc1Nc1ccc(F)cc1`, the activity change, negative = inhibition is 6.79% (inactive).

Turning to `CN(Cc1ccco1)c1cc(-c2ccccc2Cl)ncn1`, the activity change, negative = inhibition was 6.03% (inactive).

As for `COc1ccc(-n2c(=O)cnc3cnc(Oc4ccccc4)nc32)cc1`, the activity change, negative = inhibition is 1.98% (inactive).

For `COc1ncc2nc(-c3cccc(C#N)c3)c(=O)n(CCC#N)c2n1`, the activity change, negative = inhibition was 3.8% (inactive).

`CN(Cc1ccco1)c1ncnc2ccc(-c3cccc(C#N)c3)cc12`: the activity change, negative = inhibition is 6.34% (inactive).

Regarding `c1ccc(CNc2ccnc(-c3ccoc3)n2)cc1`, the activity change, negative = inhibition is 9.38% (inactive).

For the molecule `COc1ncc2nc(-c3cc(F)cc(F)c3)c(=O)n(CCC#N)c2n1`, the activity change, negative = inhibition was 5.74% (inactive).

Regarding `Cc1nc2cnc(Nc3ccccc3)nc2n(C)c1=O`, the activity change, negative = inhibition is -9.81% (inactive).

In the case of `COc1ccc(-n2c(=O)c(C)nc3cnc(Oc4ccccc4)nc32)cc1`, the activity change, negative = inhibition was 1.98% (inactive).

Regarding `COc1ccccc1CCn1c(=O)c(-c2cc(F)cc(F)c2)nc2cncnc21`, the activity change, negative = inhibition was 6.22% (inactive).

With `COc1cccc(-c2ccc3ncnc(NC4CCNCC4)c3c2)c1`, the activity change, negative = inhibition was 7.49% (inactive).

Consider `COc1cccc(-c2cc(NCc3cccs3)ncn2)c1`, for which the activity change, negative = inhibition is 9.36% (inactive).

Regarding `Cn1c(=O)c(-c2cc(F)cc(F)c2)nc2cnc(Oc3ccccc3)nc21`, the activity change, negative = inhibition was -4.93% (inactive).

Consider `CNc1nc(-c2ccccc2Cl)nc2ccccc12`, for which the activity change, negative = inhibition is 5.07% (inactive).

Turning to `O=C(O)C1CCN(c2ncnc3ccc(-c4ccccc4C(F)(F)F)cc23)CC1`, the activity change, negative = inhibition was 4.82% (inactive).

Consider `CC(=O)NCCNc1nc(-c2ccccc2Cl)nc2ccccc12`, for which the activity change, negative = inhibition was 8.12% (inactive).

`CN(C)c1ccc(-c2cncnc2NCc2cccs2)cc1`: the activity change, negative = inhibition was 7.98% (inactive).

For `O=c1c(-c2ccc(F)cc2)nc2cnc(N3CCOCC3)nc2n1C[C@H]1CCCO1`, the activity change, negative = inhibition was -21.9% (inactive).

For the molecule `Cc1cccc(CNc2ncncc2-c2cccc(C#N)c2)c1`, the activity change, negative = inhibition was 4.89% (inactive).

As for `COc1ccc(Oc2ncc3nc(-c4ccc(OC)cc4)c(=O)n(Cc4cccs4)c3n2)cc1`, the activity change, negative = inhibition was 6.95% (inactive).

With `Cc1cccc(CNc2ncncc2-c2ccc3c(c2)OCO3)c1`, the activity change, negative = inhibition is 12.7% (inactive).

`N#CCCn1c(=O)cnc2cnc(N3CCOCC3)nc21`: the activity change, negative = inhibition was 6.47% (inactive).

Regarding `COc1ncc2nc(-c3cccs3)c(=O)n(-c3ccccc3)c2n1`, the activity change, negative = inhibition is -3.04% (inactive).

Turning to `COc1ccc2[nH]cc(CCNc3cc(-c4ccccc4C(F)(F)F)ncn3)c2c1`, the activity change, negative = inhibition is 6.48% (inactive).

As to `Cc1nc2cnc(Oc3cccc(Cl)c3)nc2n(CCC#N)c1=O`, the activity change, negative = inhibition is 3.95% (inactive).

In the case of `COc1ncc2ncc(=O)n(C)c2n1`, the activity change, negative = inhibition is 6.15% (inactive).

`c1ccc2c(-n3ccnc3)nc(-c3ccoc3)nc2c1`: the activity change, negative = inhibition is 9.53% (inactive).

Turning to `COc1cccc(-c2nccc(-n3ccnc3)n2)c1`, the activity change, negative = inhibition was 4.69% (inactive).

In the case of `CN(C)c1ccc(-c2cc(-n3ccnc3)ncn2)cc1`, the activity change, negative = inhibition is 9.39% (inactive).
